Active and inactive are the calls of the source. No rule for the calls is given here.

Chain of Pantothenate synthetase (Mycobacterium tuberculosis (strain ATCC 25618 / H37Rv)) (P9WIL5 whole entry, looked up): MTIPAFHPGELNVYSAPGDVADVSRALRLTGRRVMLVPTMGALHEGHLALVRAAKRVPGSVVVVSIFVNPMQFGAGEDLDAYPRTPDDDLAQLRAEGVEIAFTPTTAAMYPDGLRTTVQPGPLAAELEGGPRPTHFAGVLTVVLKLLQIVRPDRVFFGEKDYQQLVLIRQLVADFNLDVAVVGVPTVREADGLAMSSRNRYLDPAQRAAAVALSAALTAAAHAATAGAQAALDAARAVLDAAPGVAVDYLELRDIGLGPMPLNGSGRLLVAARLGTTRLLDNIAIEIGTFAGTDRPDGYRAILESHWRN

The assay addresses Pantothenate synthetase (Mycobacterium tuberculosis (strain ATCC 25618 / H37Rv)) (UniProt P9WIL5). Nature of the assay: Coupled enzyme confirmation of inhibitors against recombinant Mtb PanC (AID 375).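 Also: 0% = full reaction with vehicle and 100% = no enzyme background.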 The following applies: coupled enzyme assay; at 10 µM, stronger effect = higher value.
For `O=C(c1ccc(Cl)cc1)N1CCCCC(Sc2nnc(-c3ccc4c(c3)OCO4)o2)C1=O` (stereo not drawn), the inhibition is 3% (inactive).

As to `Cn1cc(Cl)c(C(=O)NC2CCCC2)n1`, the inhibition is 6% (inactive).

As to `c1ccc2c(c1)ccc1nnc(-c3ccc4c(c3)OCO4)n12`, the inhibition was 2% (inactive).

Take `COc1ccc(CNc2ccc(C(=O)O)cc2)cc1`: the inhibition was 0% (inactive).

Take `CS(=O)(=O)N1CCCC(C(=O)N2CCOCC2)C1` (stereo not drawn): the inhibition was 6% (inactive).

On to `CC(C)(C)c1nnc(NC(=O)C2CCN(c3ncccn3)CC2)s1`, for which the inhibition was 1% (inactive).

In the case of `COc1ccc(OC(C)C(=O)N2CCN(c3ccccn3)CC2)cc1` (stereo not drawn), the inhibition was 7% (inactive).

On to `c1ccc(-c2ccc(C(c3ccccc3)n3ccnc3)cc2)cc1` (stereo not drawn), for which the inhibition is 3% (inactive).

Regarding `Nc1ccc(S(=O)(=O)NC(=O)c2ccccc2)cc1`, the inhibition is 0% (inactive).

Consider `C=CCc1ccccc1OCC(O)CN1CCN(Cc2ccc3c(c2)OCO3)CC1` (stereo not drawn), for which the inhibition is 5% (inactive).

For the molecule `O=C1CN(C(=O)CN2CCCC2)C(c2ccccc2)c2cc(Br)ccc2N1` (stereo not drawn), the inhibition is 0% (inactive).

Turning to `O=c1c2ccc(-c3nnc4n3-c3ccccc3SC4)cc2nc2n1CCCCC2`, the inhibition was 0% (inactive).

With `CC1CN(C(=O)CSc2ncnc3sccc23)CC(C)O1` (stereo not drawn), the inhibition is 0% (inactive).

Regarding `Cn1c(CN2CCOCC2)nnc1SCC(=O)NCCc1ccccc1`, the inhibition is 0% (inactive).

Turning to `CCn1c(SCC(=O)C(C)(C)C)nnc1-c1cnccn1`, the inhibition was 0% (inactive).

Regarding `CC1CCCC(NC(=O)CN2CCN(Cc3ccc(Cl)cc3)C2=O)C1C` (stereo not drawn), the inhibition is 7% (inactive).

For the molecule `COc1ccccc1CC(NC(C)=O)C(=O)NC1CCN(c2nnnn2-c2ccccc2)CC1` (stereo not drawn), the inhibition is 0% (inactive).

On to `Cc1cccc(CCNC(=O)C2CCCN(S(=O)(=O)c3cnc[nH]3)C2)c1` (stereo not drawn), for which the inhibition was 5% (inactive).

These data come from PubChem BioAssay.
